Drawing on PubChem BioAssay AID431 (Sanford-Burnham Center for Chemical Genomics, 2006), this text covers cytotoxicity for 61 compounds.

About 1,100 (1.7%) of roughly 63,000 compounds were called active. This excerpt belongs to a sample that is enriched for actives. Measured potencies and affinities stand elsewhere. Values without a mark were called inactive.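 Rule for the calls: active = compounds whose percent cytotoxicity in the single-dose primary screen, scaled between solvent and toxic-drug controls, exceeds 50; inactive = the rest.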

A short description of this assay: cytotoxicity in KRAS-transformed pancreatic duct cells, primary screen, cell-based, fluorescence, HTS (AID 431).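 Note: 0% = DMSO solvent wells and 100% = doxorubicin-treated wells.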 The following applies: HPDE-C7K KRASV12 cells, Alamar Blue viability, 48 h; at 10 µM; active compounds read high.
On to `COCC(=O)n1nc(-c2ccccc2)nc1NCc1ccc(F)cc1`, for which the cytotoxicity was -6%.
Regarding `COc1ccc(CCNC(=O)CSc2nc(-c3ccco3)cc(C(F)(F)F)n2)cc1OC`, the cytotoxicity is -11.5%.
With `Cc1ccc(-n2c(SCC(=O)Nc3ccc4c(c3)OCO4)nnc2-c2ccoc2C)cc1`, the cytotoxicity was 17%.
Turning to `O=C(CSc1nnc(CCc2nc3ccccc3[nH]2)n1-c1ccccc1)NCc1ccco1`, the cytotoxicity was -22.8%.
For `COc1cccc(N2CC(O)Cn3c2nc2c3c(=O)n(CCCc3ccccc3)c(=O)n2C)c1` (stereo unspecified), the cytotoxicity is 7.7%.
For the compound `N#CC1=C(N)Oc2cc(O)ccc2C1c1ccncc1` (stereo unspecified), the cytotoxicity is -1.3%.
Consider `Cc1ccc(CNc2ccc3c(c2)OCO3)cc1`, for which the cytotoxicity was 28.9%.
For `CC1C(=O)C(C)C(c2cccs2)NC1c1cccs1` (stereo unspecified), the cytotoxicity was -4.9%.
Consider `O=C(Nc1cccc(NC(=O)N2CCN(c3ccccc3)CC2)c1)N1CCN(c2ccccc2)CC1`, for which the cytotoxicity was 61.3% (active).
Turning to `c1ccc(-c2csc(Nc3cccnc3)n2)nc1`, the cytotoxicity is 4.5%.
Turning to `CCOC(=O)C1C(c2cccc(Cl)c2Cl)NC(=O)NC1(O)C(F)(F)F` (stereo unspecified), the cytotoxicity is 10.1%.
In the case of `O=C(Cc1ccc(Cl)cc1)Nc1ccc(-c2nnc(-c3ccco3)o2)cc1` it was 4.4%; in that of `COc1ccc(C2CC(C(F)(F)F)n3nc(C(=O)Nc4ccc5c(c4)OCO5)cc3N2)cc1` (stereo unspecified), -10.9%; in that of `O=C(NCCc1ccc(Cl)cc1)C1CCN(S(=O)(=O)N2CCCC2)CC1`, -2.3%.
On to `COc1ccc2c(c1)CCc1c(C(=O)Nc3ccn(Cc4ccc(C)cc4)n3)noc1-2`, for which the cytotoxicity was -1.5%.
As for `C/C(Cl)=C\CNC(C)c1ccccc1` (stereo unspecified), the cytotoxicity is -6.7%.
In the case of `CC1CCN(Cc2ccc(NC(=O)CC3Oc4ccccc4NC3=O)cc2)CC1` (stereo unspecified), the cytotoxicity was 0.1%.
In the case of `Nc1nnnn1/N=C/C=C/c1ccccc1`, the cytotoxicity is -19.8%.
In the case of `CCC(C)Nc1nc(-c2cccc(OC)c2O)nc2ccccc12` (stereo unspecified) it was 114% (active).
As to `Cc1c(-c2ccccc2)c(P(=O)(N2CCOCC2)N2CCOCC2)c2ccccn12`, the cytotoxicity is -4.4%.
For the compound `O=C(Nc1nc2c(s1)CCc1ccccc1-2)c1cccs1`, the cytotoxicity was -14.1%.
With `Fc1ccc(C2=Nn3c(nnc3-c3n[nH]c4c3CCC4)SC2)cc1`, the cytotoxicity is 1.2%.
With `COc1ccc(-c2nc(N)nc(C)c2Oc2ccccc2Br)c(O)c1`, the cytotoxicity was 92.6% (active).
For the compound `CCCn1c(SCCN2C(=O)c3ccccc3C2=O)n[nH]c1=O`, the cytotoxicity was 2.1%.
As to `CC(=O)NCCCc1c[nH]c2ccc(Cl)cc12`, the cytotoxicity was 5.3%.
As for `COc1ccc(-c2nsc3c(N4CCCC4)ncnc23)cc1`, the cytotoxicity was 11.5%.
Regarding `COc1ccccc1-c1cn(S(=O)(=O)c2ccc(F)cc2)nc1N`, the cytotoxicity is 2%.
For the compound `O=C(Nc1ccc2c(c1)OCCO2)C1CCN(C(=O)c2ccc(Br)cc2)CC1`, the cytotoxicity is 4.7%.
As to `Cc1cccc(NC(=O)c2oc3c(c2C)C(=O)CC(C)(C)C3)n1`, the cytotoxicity was -12.7%.
In the case of `CCOc1cc(C)c(Cl)cc1S(=O)(=O)n1nnc2ccccc21`, the cytotoxicity is 52.2% (active).
Consider `C/C=C/Cn1c(SCc2ccc(C)cc2)nc2c1c(=O)[nH]c(=O)n2C`, for which the cytotoxicity was 57.9% (active).
In the case of `C=CCc1ccccc1OCC(O)CN1CCN(c2ccc(OC)cc2)CC1` (stereo unspecified) it was 9.3%; in that of `O=C(Nc1ccc2nc(-c3ccco3)c(-c3ccco3)nc2c1)N1CCCCCC1`, 38.8%; in that of `Cc1ccc(C2N(c3cccc(Cl)c3)C(=O)C3CCCN32)o1` (stereo unspecified), -0.1%.
For the compound `CCOC(=O)/C=C(\C)Sc1cc(=O)oc2ccccc12`, the cytotoxicity is 77.6% (active).
Regarding `CC(=O)Nc1cc2c(cc1C(=O)c1ccc(C)cc1)OCCO2`, the cytotoxicity was 0.7%.
On to `CCn1c(NC2CCCCC2)nc2ccccc21`, for which the cytotoxicity is 15.1%.
On to `CC(C)(C)NS(=O)(=O)c1ccc2nc(NC(=O)Cc3cccs3)sc2c1`, for which the cytotoxicity is 73.1% (active).
The value for `Fc1ccc(-c2ccc(-c3nn4c(-c5ccco5)nnc4s3)o2)cc1` was 83.7% (active); that for `CCCCn1c(SCC(=O)NCc2ccco2)nnc1-c1ccoc1C` was -26.4%; that for `COC(=O)C1=C(C)n2nnnc2NC1c1cc2ccccc2o1` (stereo unspecified) was 4.4%.
`c1ccc(-n2nnnc2SCCCSc2nc3ccccc3s2)cc1`: the cytotoxicity is 2%.
For the compound `COc1cccc(NC(=O)C2CCN(c3ncccn3)CC2)c1`, the cytotoxicity is 3%.
Take `CCOC(=O)c1c2n(c3ccc(O)cc13)CCCCC2`: the cytotoxicity was 2.9%.
For `c1ccc(-c2nc3ccccc3nc2-c2ccccn2)nc1`, the cytotoxicity is 13.9%.
In the case of `COc1ccc(OC)c(NC(=O)c2cc(-c3cc(Cl)ccc3O)n[nH]2)c1` it was 1.7%; in that of `CCn1c(SCC(=O)N2CCc3ccccc32)nnc1-c1ccncc1`, -9.5%; in that of `N#Cc1c(/N=C/c2ccco2)oc(-c2ccccc2)c1-c1ccccc1`, 78.7% (active).
On to `COC(=O)c1c(NC(=O)c2ccoc2C)sc2c1CCC2`, for which the cytotoxicity is -18%.
In the case of `CN(C1CCCCC1)S(=O)(=O)c1ccc(NC(=O)C2CCCCC2C(=O)O)cc1` (stereo unspecified) it was -5.7%; in that of `O=C1COc2ccc(C(=O)c3ccccc3)cc2CN1`, -4.7%.
For `O=C1CNC(=O)/C1=C\N1CCCCC1`, the cytotoxicity was -3.5%.
On to `CSc1nsc(SC)c1NC(=O)OCCc1ccccn1`, for which the cytotoxicity is -3.5%.
The value for `Cc1[nH]c2ccccc2c1NC(=O)CN1CCN(c2cccc(C(F)(F)F)c2)CC1` was 70% (active); that for `COc1ccc(CNC(=O)Cc2ccc(OC)c(S(=O)(=O)N3CCOCC3)c2)cc1` was 3.6%; that for `Cc1nc2c(C(=O)O)cnn2c(C)c1Cc1ccccc1F` was -2.2%.
The value for `CCOC(=O)c1nnn(-c2nonc2N)c1COc1ccccc1` was -16.7%; that for `CCn1c2ccccc2c2cc(NC(=O)CSc3nnnn3-c3ccccc3)ccc21` was 5.6%; that for `Cc1ccc(S(=O)(=O)c2c(N)n(/N=C/c3ccco3)c3nc4ccccc4nc23)cc1C` was 8.5%.
In the case of `COc1ccc(-c2onc3ccc(Cl)cc23)cc1OC` it was 4.4%; in that of `CC1CCN(c2nc3c(c(=O)[nH]c(=O)n3C)n2Cc2ccccc2Cl)CC1`, 8.5%.
